Results taken from PubChem BioAssay AID1159580 (chemical genetic matrix, 2015).
The whole screen tested about 5,500 compounds, of which about 2,000 (36%) were called active. About 18% were inconclusive and are not listed. The list shows a part of the results. Unmarked numbers belong to inactive results. Rule as the data show it: active = normalized growth mostly below about 0.91 (no sharp cut-off); inconclusive = no clear call, values can overlap the other calls; inactive = mostly above about 0.92.

Assay: chemical genetic growth profiling, strain panel (AID 1159580);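 also: tested at 20 µM; growth read once vehicle control cultures reached saturation at 30 °C; 1 = growth at the plate median or of vehicle wells; lower values mean less growth of the strain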
Settings: S. cerevisiae deletion strains, growth OD
[1] = locus YAL021C, strain ccr4, active compounds read low
[2] = locus YAL026C, strain drs2, active compounds read low
[3] = locus YAL030W, strain snc1, active compounds read low
[4] = locus YBL061C, strain skt5, active compounds read low
[5] = locus YBR009C, strain hhf1, active compounds read low
[6] = locus YBR023C, strain chs3, active compounds read low
[7] = locus YBR171W, strain sec66, active compounds read low
[8] = locus YBR231C, strain swc5, active compounds read low
[9] = locus YBR279W, strain paf1, active compounds read low
[10] = locus YCL011C, strain gbp2, active compounds read low
[11] = locus YCL016C, strain dcc1, active compounds read low
[12] = locus YCL061C, strain MRC1, active compounds read low
[13] = locus YCL069W, strain vba3, active compounds read low
[14] = locus YCR088W, strain abp1, active compounds read low
[15] = locus YDL005C, strain med2, active compounds read low
[16] = locus YDL040C, strain nat1, active compounds read low
[17] = locus YDR001C, strain nth1, active compounds read low
[18] = locus YDR069C, strain doa4, active compounds read low
[19] = locus YDR137W, strain rgp1, active compounds read low
[20] = locus YDR159W, strain sac3, active compounds read low
[21] = locus YDR297W, strain sur2, active compounds read low
[22] = locus YDR334W, strain swr1, active compounds read low
[23] = locus YDR335W, strain msn5, active compounds read low
[24] = locus YDR392W, strain spt3, active compounds read low
[25] = locus YEL003W, strain gim4, active compounds read low
[26] = locus YEL037C, strain rad23, active compounds read low
[27] = locus YEL061C, strain CIN8 (second series), active compounds read low
[28] = locus YER015W, strain faa2, active compounds read low
[29] = locus YER016W, strain bim1, active compounds read low
[30] = locus YER111C, strain swi4, active compounds read low
[31] = locus YER155C, strain BEM2 (second series), active compounds read low
[32] = locus YFR010W, strain ubp6, active compounds read low
[33] = locus YGL167C, strain pmr1, active compounds read low
[34] = locus YGL173C, strain kem1, active compounds read low
[35] = locus YGL227W, strain vid30, active compounds read low
[36] = locus YGL240W, strain doc1, active compounds read low
[37] = locus YGL253W, strain hxk2, active compounds read low
[38] = locus YHR013C, strain ard1, active compounds read low
[39] = locus YHR027C, strain rpn1, active compounds read low
[40] = locus YHR030C, strain SLT2, active compounds read low
[41] = locus YHR079C, strain IRE1, active compounds read low
[42] = locus YHR142W, strain chs7, active compounds read low
[43] = locus YJL092W, strain hpr5, active compounds read low
[44] = locus YJL095W, strain BCK1 (second series), active compounds read low
[45] = locus YJL095W, strain BCK1, active compounds read low
[46] = locus YJL115W, strain asf1, active compounds read low
[47] = locus YJL129C, strain trk1, active compounds read low
[48] = locus YJL154C, strain vps35, active compounds read low
[49] = locus YJL164C, strain tpk1, active compounds read low
[50] = locus YJL166W, strain qcr8, active compounds read low
[51] = locus YJL187C, strain SWE1, active compounds read low
[52] = locus YJR066W, strain TOR1, active compounds read low
[53] = locus YKL160W, strain elf1, active compounds read low
[54] = locus YKR026C, strain gcn3, active compounds read low
[55] = locus YKR091W, strain srl3, active compounds read low
[56] = locus YLL001W, strain dnm1, active compounds read low
[57] = locus YLL026W, active compounds read low
[58] = locus YLL041C, strain sdh2, active compounds read low
[59] = locus YLR027C, strain aat2, active compounds read low
[60] = locus YLR113W, strain HOG1, active compounds read low
[61] = locus YLR221C, strain rsa3, active compounds read low
[62] = locus YLR258W, strain gsy2, active compounds read low
[63] = locus YLR262C, strain YPT6 (second series), active compounds read low
[64] = locus YLR320W, strain mms22, active compounds read low
[65] = locus YLR342W, strain FKS1, active compounds read low
[66] = locus YLR357W, strain rsc2, active compounds read low
[67] = locus YLR370C, strain arc18, active compounds read low
[68] = locus YLR384C, strain iki3, active compounds read low
[69] = locus YML120C, strain ndi1, active compounds read low
[70] = locus YMR058W, strain fet3, active compounds read low
[71] = locus YMR125W, strain sto1, active compounds read low
[72] = locus YMR129W, active compounds read low
[73] = locus YMR205C, strain PFK2, active compounds read low
[74] = locus YMR231W, strain pep5, active compounds read low
[75] = locus YNL071W, strain lat1, active compounds read low
[76] = locus YNL183C, strain NPR1, active compounds read low
[77] = locus YNL209W, strain ssb2, active compounds read low
[78] = locus YNL248C, strain rpa49, active compounds read low
[79] = locus YNL322C, strain KRE1 (second series), active compounds read low
[80] = locus YNR049C, strain mso1, active compounds read low
[81] = locus YOR001W, strain rrp6, active compounds read low
[82] = locus YOR070C, strain gyp1, active compounds read low
[83] = locus YOR080W, strain dia2, active compounds read low
[84] = locus YOR083W, strain WHI5, active compounds read low
[85] = locus YOR106W, strain vam3, active compounds read low
[86] = locus YOR231W, strain MKK1, active compounds read low
[87] = locus YOR265W, strain rbl2, active compounds read low
[88] = locus YOR270C, strain vph1, active compounds read low
[89] = locus YOR290C, strain snf2, active compounds read low
[90] = locus YPL051W, strain arl3, active compounds read low
[91] = locus YPL078C, strain atp4, active compounds read low
[92] = locus YPL106C, strain sse1, active compounds read low
[93] = locus YPL240C, strain hsp82, active compounds read low
[94] = locus YPL256C, strain CLN2, active compounds read low

O=c1cc(-c2ccc(O)cc2)oc2cc(O)ccc12
normalized growth [1]: 0.967
normalized growth [2]: 0.95
normalized growth [3]: 0.959
normalized growth [4]: 0.967
normalized growth [5]: 0.929
normalized growth [6]: 0.958
normalized growth [7]: 0.981
normalized growth [8]: 0.974
normalized growth [9]: 0.974
normalized growth [10]: 0.948
normalized growth [11]: 0.976
normalized growth [12]: 0.976
normalized growth [13]: 0.969
normalized growth [14]: 0.957
normalized growth [15]: 0.963
normalized growth [16]: 0.968
normalized growth [17]: 0.96
normalized growth [18]: 0.949
normalized growth [19]: 0.925
normalized growth [20]: 0.866
normalized growth (locus YDR195W, strain ref2): 0.963
normalized growth [21]: 0.966
normalized growth [22]: 0.954
normalized growth [23]: 0.984
normalized growth [24]: 0.853
normalized growth [25]: 0.972
normalized growth [26]: 0.952
normalized growth [27]: 0.949
normalized growth [28]: 0.973
normalized growth [29]: 0.976
normalized growth [30]: 0.961
normalized growth [31]: 0.897
normalized growth [32]: 0.941
normalized growth [33]: 0.945
normalized growth [34]: 0.972
normalized growth [35]: 0.941
normalized growth [36]: 0.958
normalized growth [37]: 0.98
normalized growth [38]: 0.925
normalized growth [39]: 0.957
normalized growth [40]: 0.948
normalized growth [41]: 0.935
normalized growth [42]: 0.935
normalized growth [43]: 0.97
normalized growth [44]: 0.968
normalized growth [45]: 0.969
normalized growth [46]: 0.968
normalized growth [47]: 0.915
normalized growth [48]: 0.975
normalized growth [49]: 0.962
normalized growth [50]: 0.969
normalized growth [51]: 0.964
normalized growth [52]: 0.938
normalized growth [53]: 0.973
normalized growth [54]: 0.945
normalized growth [55]: 0.964
normalized growth [56]: 0.958
normalized growth [57]: 0.96
normalized growth [58]: 0.976
normalized growth [59]: 0.953
normalized growth [60]: 0.918
normalized growth [61]: 0.974
normalized growth [62]: 0.956
normalized growth [63]: 0.926
normalized growth [64]: 0.937
normalized growth [65]: 0.954
normalized growth [66]: 0.944
normalized growth [67]: 0.948
normalized growth [68]: 0.961
normalized growth [69]: 0.948
normalized growth [70]: 0.965
normalized growth [71]: 0.941
normalized growth [72]: 0.966
normalized growth [73]: 0.922
normalized growth [74]: 0.966
normalized growth [75]: 0.972
normalized growth [76]: 0.924
normalized growth [77]: 0.973
normalized growth [78]: 0.971
normalized growth [79]: 0.956
normalized growth [80]: 0.964
normalized growth [81]: 0.979
normalized growth [82]: 0.971
normalized growth [83]: 0.968
normalized growth [84]: 0.982
normalized growth [85]: 0.946
normalized growth [86]: 0.942
normalized growth [87]: 0.975
normalized growth [88]: 0.833
normalized growth [89]: 0.921
normalized growth [90]: 0.984
normalized growth [91]: 0.963
normalized growth [92]: 0.937
normalized growth [93]: 0.955
normalized growth [94]: 0.944

O=c1cc(-c2ccccc2)oc2cc(O)c(O)cc12
normalized growth [1]: 0.934
normalized growth [2]: 0.895 (active)
normalized growth [3]: 0.949
normalized growth [4]: 0.946
normalized growth [5]: 0.894 (active)
normalized growth [6]: 0.973
normalized growth [7]: 0.974
normalized growth [8]: 0.948
normalized growth [9]: 0.945
normalized growth [10]: 0.943
normalized growth [11]: 0.948
normalized growth [12]: 0.979
normalized growth [13]: 0.982
normalized growth [14]: 0.993
normalized growth [15]: 0.977
normalized growth [16]: 0.986
normalized growth [17]: 0.981
normalized growth [18]: 0.819 (active)
normalized growth [19]: 0.856
normalized growth [20]: 0.972
normalized growth (locus YDR195W, strain ref2): 1
normalized growth [21]: 0.952
normalized growth [22]: 0.96
normalized growth [23]: 0.979
normalized growth [24]: 0.979
normalized growth [25]: 0.964
normalized growth [26]: 0.967
normalized growth [27]: 0.964
normalized growth [28]: 0.946
normalized growth [29]: 0.99
normalized growth [30]: 0.951
normalized growth [31]: 0.971
normalized growth [32]: 0.914
normalized growth [33]: 0.949
normalized growth [34]: 0.933
normalized growth [35]: 0.973
normalized growth [36]: 0.943
normalized growth [37]: 0.939
normalized growth [38]: 0.856
normalized growth [39]: 0.945
normalized growth [40]: 0.981
normalized growth [41]: 0.972
normalized growth [42]: 0.941
normalized growth [43]: 1
normalized growth [44]: 0.972
normalized growth [45]: 0.999
normalized growth [46]: 0.985
normalized growth [47]: 0.912
normalized growth [48]: 0.994
normalized growth [49]: 0.912 (active)
normalized growth [50]: 0.876 (active)
normalized growth [51]: 0.946
normalized growth [52]: 0.954
normalized growth [53]: 0.97
normalized growth [54]: 0.98
normalized growth [55]: 0.983
normalized growth [56]: 0.975
normalized growth [57]: 1.01
normalized growth [58]: 0.976
normalized growth [59]: 0.975
normalized growth [60]: 0.99
normalized growth [61]: 0.949
normalized growth [62]: 0.953
normalized growth [63]: 0.791 (active)
normalized growth [64]: 0.97
normalized growth [65]: 0.936
normalized growth [66]: 0.903
normalized growth [67]: 0.935
normalized growth [68]: 0.964
normalized growth [69]: 0.951
normalized growth [70]: 0.956
normalized growth [71]: 1.02
normalized growth [72]: 0.972
normalized growth [73]: 0.955
normalized growth [74]: 0.958
normalized growth [75]: 0.995
normalized growth [76]: 0.951
normalized growth [77]: 0.851 (active)
normalized growth [78]: 1.02
normalized growth [79]: 0.992
normalized growth [80]: 0.987
normalized growth [81]: 0.991
normalized growth [82]: 0.979
normalized growth [83]: 0.976
normalized growth [84]: 0.961
normalized growth [85]: 0.826 (active)
normalized growth [86]: 0.996
normalized growth [87]: 0.95
normalized growth [88]: 0.773 (active)
normalized growth [89]: 0.939
normalized growth [90]: 0.943
normalized growth [91]: 0.986
normalized growth [92]: 0.855
normalized growth [93]: 0.949
normalized growth [94]: 0.955
